# A selection: hits, their analogues and other compounds. The true share with any hit is near 3.6%.
# Pf apPOL inh = Pf-apPOL inhibitors, biochemical, fluorescence. Recombinant Pf-apPOL, molecular beacon fluorescence, 1.5 h. inhibition, % at 10 µM. 0.25% of 210,000 active. AID 1794808, 2022
# mHTT-CaM PPI inh = mutant huntingtin-calmodulin interaction inhibitors – biochemical, AlphaScreen, primary screen; P42858; AlphaScreen His-mHTT/GST-CaM binding, luminescence; inhibition, % at 15 µM; 3.6% of 190,000 active; AID 1671202, 2021;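 also: 0% = both proteins with DMSO and 100% = one protein alone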
# * marks the source's active call; other numbers are inactive results; i = inactive; · = no result given; ! = not confirmed by another sample. Rule as the data show it: active = inhibition above about 50%; inactive = the rest.
SMILES,Pf apPOL inh,mHTT-CaM PPI inh
Cc1ccc(C(=O)N2CCC(CCNS(=O)(=O)c3ccc(C)cc3)CC2)cc1,-4.2,36.9
Cc1cccc(C(=O)N2CCN(c3ccc4c(c3)OCO4)C(=O)C2C)c1 (stereo unspecified),-1.7,4.2
Cc1ccnc(NC(=O)c2ccc(C(C)C)cc2)c1,-4.9,-13.3
Cc1cc(Br)c(S(=O)(=O)N2CCN(c3ccccc3)CC2)cc1C,-8.3,-2.5
Cc1ccc(C(=O)CCN2CCOCC2)cc1,-4.9,·
C=CCNC(=O)c1oc2ccc(S(=O)(=O)N3CCCCCC3)cc2c1C,-10.0,-6.0
CC(C)c1ccc(C2C3CCCC=C3C(C#N)=C(N)C2(C#N)C#N)cc1 (stereo unspecified),8.3,55.0*
O=C1C=CC(=NS(=O)(=O)c2ccccc2)C=C1Br,-5.2,57.0*
COc1ccccc1NC(=O)c1c(NCc2cccnc2)sc2c1CCCCC2,-19.2,80.0*
O=C(NCc1ccco1)c1cc(F)c(F)cc1Cl,-5.5,-1.4
O=S(=O)(c1ccccc1)c1nc(Cc2ccccc2)oc1N1CCCCCC1,68.0*,23.0
CCn1c(C2CCN(Cc3ccc(F)cc3)C2)nc2cccnc21 (stereo unspecified),-8.4,11.7
NC(=O)CNC(=O)C1CCCc2c1[nH]c1ccc(Cl)cc21 (stereo unspecified),-7.2,10.2
CSc1ccc(Cc2nnc(NC(=O)c3cc(C)oc3C)o2)cc1,-4.5,48.3
CCOc1ccc2nc(C)cc(Nc3ccc(OCc4ccccc4Cl)cc3)c2c1,-2.4,98.1*
O=C1[C@H](Cc2ccccc2)NCCCC[C@H](c2ccco2)N1Cc1ccccc1,1.9,92.6*
Cc1nc2c(C(=O)NCc3ccccc3Cl)c[nH]n2c(=O)c1Cc1ccccc1F,-9.9,31.0
COc1ccc(NC(=O)CCCn2c(=O)c3sccc3n(Cc3cccc(F)c3)c2=O)cc1,-2.3,-4.0
O=C(NCc1nc2ccccc2n1CCCCOc1ccccc1Cl)c1ccco1,-1.9,75.4*
COc1cc(S(=O)(=O)N2CCN(c3ccc(C)c(C)c3)CC2)c(OC)cc1Br,0.9,59.3*
CC(=O)NC1=NN(C(C)=O)C2(S1)C(=O)N(C(C)=O)c1ccccc12 (stereo unspecified),-3.4,5.0
COc1ccc(C2CC(=O)Nc3n[nH]c(-c4ccccc4)c32)cc1 (stereo unspecified),-2.2,-0.8
Cc1ccc(-c2cn3c(CC(=O)NCc4cccs4)csc3n2)cc1,-20.8,51.9*
CS(=O)(=O)N(Cc1ccc(Cl)cc1)c1ccc(C(=O)Nc2ccc3c(c2)OCO3)cc1,89.3*,7.8
COCCNC(=O)N1CCc2[nH]nc(-c3ccccc3)c2C1,-3.3,-3.6
SMILES,Pf apPOL inh,mHTT-CaM PPI inh
O=C(Nc1ccc(Br)cc1)c1nc[nH]c1C(=O)O,-2.7,80.0*
COc1cc(C=C2SC(=S)N(c3ccc(O)cc3)C2=O)cc(OC)c1OC,-2.8,19.9
O=[N+]([O-])c1cccc(C2N(c3ccccc3)CCN2c2ccccc2)c1,-3.1,·
Cc1ccc(NC(=O)CCN2CCN(Cc3ccccc3)CC2)cc1,-5.6,7.0
Cc1nc(C)c(-c2nnc(NC(=O)NCc3cccs3)o2)s1,-5.6,14.9
CC(=O)Nc1c2ccc([N+](=O)[O-])cc2n2c(C)nc3ccc(Cl)cc3c12,-5.4,-2.0
COc1ccc2cc3cc(C(=O)N(C)c4cccc(C)c4)sc3nc2c1,-8.8,-2.0
COc1cccc(/C=C2\C(=O)NN(c3ccc(C)c(C)c3)C2=O)c1,-4.6,9.0
Cc1ccc(N2CC(C(=O)Nc3nc4ccccc4s3)CC2=O)cc1Cl (stereo unspecified),-0.9,55.0*
Cc1cccc(COC[C@H](Cc2ccccc2)N2CCN(C(=O)c3cccc(Cl)c3)CCC2=O)c1,-3.8,98.1*
O=C(Nc1ccc(Cl)c(C(F)(F)F)c1)c1ccc(NC(=O)C2CCCO2)cc1 (stereo unspecified),-0.7,6.0
N/C(=N/OCC(=O)N1CCCCC1)c1nonc1N,·,i
O=C(c1ccc(F)cc1)N1CCC(CCNS(=O)(=O)c2ccc(Cl)cc2)CC1,-0.3,55.1*
Cc1c(C)c2cc3c(-c4ccccc4)coc3cc2oc1=O,60.0*,-7.0
Brc1ccccc1-c1nnc2n1N=C(c1ccccc1)CS2,-3.6,31.0
COc1ccccc1CNS(=O)(=O)c1ccc(F)c(C(=O)Nc2ccc(C)c(Cl)c2)c1,0.5,70.0*
CC1CCN(CCNC(=O)c2ccc(-c3nc(-c4ccccc4)no3)cc2)CC1,-2.5,-1.7
Cc1cc(C(=O)N2CCCC(C(=O)NCc3ccccc3)C2)no1 (stereo unspecified),-0.1,-0.3
CC(=O)Oc1ccc2c(=O)c(Oc3ccccc3)coc2c1,-6.9,20.3
COc1cccc(Nc2ccc(-c3ccccc3)nn2)c1,-5.6,·
CCc1ccc(C(=O)N2CCC(CCOC)CC2)cc1,-3.6,-1.8
COCc1cc(C)nc2sc(C(=O)N(Cc3ccccc3)Cc3ccccc3)c(N)c12,-1.3,-17.0
CCOc1ccc(C2C(=O)c3ccccc3C2=O)cc1,-0.6,-3.9
COc1ccc(NC(=O)c2ccccc2Cl)c(OC)c1,3.0,-7.4
O=C1CCN(CCc2ccccc2)CCN1[C@H](COc1ccccc1)c1ccccc1,1.1,100.0*
SMILES,Pf apPOL inh,mHTT-CaM PPI inh
O=C(c1cccs1)N1CCN(c2cc(N3CCCCCC3)c(F)cc2[N+](=O)[O-])CC1,-10.7,59.7*
COc1ccc(C2CC(=O)Nc3n[nH]c(-c4ccccc4)c32)c(OC)c1 (stereo unspecified),1.0,80.4*
N#CC1=C2NC(=O)c3c(sc4c3CCCCC4)N2C2=C(C(=O)CCC2)C1c1cccnc1 (stereo unspecified),-0.4,37.0
COC(=O)C(=CC(=O)c1ccc(Cl)cc1)Nc1ccccc1,7.5,·
CCCOc1ccc(CN2CCCC2c2cc(C)no2)cc1OCC (stereo unspecified),5.3,6.2
O=C(NCc1n[nH]c(=O)c2ccccc12)c1cccc2ccccc12,-2.3,-8.2
COc1ccccc1NC1=C(Cl)C(=O)c2ccccc2C1=O,11.4,·
CC(C)(C)NC(=O)C1CC(=O)N(c2ccccc2)C1 (stereo unspecified),-3.6,-4.4
O=C(Nc1cc(-c2cccc(Cl)c2)no1)C1CCN(c2ccncc2)CC1,-1.5,-11.3
O=C(CSc1nnc(CCc2nc3ccccc3[nH]2)o1)NCCc1ccc(Cl)cc1,-21.7,5.8
COc1cccc(-c2nc(C3CCN(C(=O)c4ccc(Br)cc4)CC3)no2)c1,1.8,48.6
O=C1NCCc2ccc(NC(=O)C3(c4ccc(F)cc4)CC3)cc21,-5.0,-16.2
Cc1ccc(-c2csc(N3N=C(c4ccc([N+](=O)[O-])cc4)CC3=O)n2)cc1,0.1,53.0*
O=C(NC(Nc1ccc(Cl)c(Cl)c1)C(=O)c1ccccc1)c1cccs1 (stereo unspecified),-7.1,90.0*
O=C(COc1ccc(Cl)cc1)Nc1nnc(Cc2cccs2)o1,-64.5,78.4*
CC1=C(C(=O)Nc2ccc(C)c(Cl)c2)C(c2ccccc2Cl)NC(=O)N1 (stereo unspecified),-4.0,90.0*
C=CCn1c(=N)n(CC(O)c2ccc(Br)cc2)c2ccccc21 (stereo unspecified),-3.2,5.8
CSc1ccc(/C=C2\N=C(c3cccc([N+](=O)[O-])c3)OC2=O)cc1,-2.8,-3.0

# Screens (PubChem BioAssay)
